Shown are actives, neighbours in structure and some others; about 15% of the full set was active somewhere.
ELG1 DNA repair: ELG1-dependent DNA repair inhibition | HEK293T ELG1-luciferase reporter, luminescence, 16 h; DNA damage induced by 5-fluorouridine | Potency, µM (titrated, usually from 46.1 µM), most hits filed as inhibitors | hit rate 2.3% among 330,000; note: nearly all actives have a fitted effect of over 55% in size
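In this reporter screen, reduction of luminescence relative to DMSO vehicle indicated activity. Compounds and 5-fluorouridine were added together to 2,000 cells per well, incubated for 16 hr at 37 °C, then developed with ONE-Glo.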
Gal4-VP16 FLuc: inhibits Gal4-VP16 luciferase reporter, ROR gamma counter-screen; Drosophila S2 Gal4-VP16 UAS-luciferase, luminescence, 20 h; Potency, µM (top dose mostly 53.6 µM), hits mostly inhibitors; hit rate 3.5% among 310,000; AID 2546;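 note: Gal4-VP16 expression switched on by copper sulfate through the metallothionein promoter; nearly all actives have a fitted effect of over 50% in size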
RORgamma inh: ROR gamma (mouse) transcription inhibition | P51450 | Drosophila S2 Gal4-RORgamma UAS-luciferase reporter, 20 h | Potency, µM (series often up to 53.6 µM), usual class: inhibitors | hit rate 5.4% among 310,000; note: nearly all actives have a fitted effect of over 60% in size
Target sequence (P51450 whole entry, looked up, the tested form may be a part): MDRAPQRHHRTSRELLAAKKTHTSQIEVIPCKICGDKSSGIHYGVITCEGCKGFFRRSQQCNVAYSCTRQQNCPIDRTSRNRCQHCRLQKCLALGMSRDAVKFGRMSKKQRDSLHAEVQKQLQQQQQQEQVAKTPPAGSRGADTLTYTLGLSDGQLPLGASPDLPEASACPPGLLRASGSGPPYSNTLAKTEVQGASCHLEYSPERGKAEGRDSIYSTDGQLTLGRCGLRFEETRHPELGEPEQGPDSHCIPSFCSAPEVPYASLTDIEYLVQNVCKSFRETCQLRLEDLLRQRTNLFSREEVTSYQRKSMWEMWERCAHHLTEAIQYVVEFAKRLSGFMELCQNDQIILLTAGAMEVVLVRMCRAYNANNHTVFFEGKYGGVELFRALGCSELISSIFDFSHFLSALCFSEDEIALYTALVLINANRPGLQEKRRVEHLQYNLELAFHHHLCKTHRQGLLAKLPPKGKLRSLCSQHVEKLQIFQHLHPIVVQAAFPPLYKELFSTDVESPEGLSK
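Stable Schneider cell line, Gal4 DNA-binding domain fused to ROR gamma, UAS-luciferase. Cmpd 1 hr RT → CuSO4 700 uM final → 20 hr RT → luciferase reagent 10 min → luminescence.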
TDP1 cell noCPT: qHTS for Inhibitors of human tyrosyl-DNA phosphodiesterase 1 (TDP1): qHTS in cells in absence of CPT | DT40 Tdp1-/- hTDP1 cells, no CPT, ATP luminescence, 48 h | Potency, µM (highest dose often 46.2 µM), most hits filed as inhibitors | hit rate 15% among 420,000; note: nearly all actives have a fitted effect of over 55% in size
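No-CPT arm: Tdp1-/-;hTDP1 DT40 cells (400/well) plus compounds, incubated ≥48 hr at 37 °C. Readout CellTiter-Glo luminescence.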
12-LOX inh: blocks human arachidonate 12S-lipoxygenase | P18054 | purified 12hLO, xylenol orange hydroperoxide absorbance | Potency, µM (top dose mostly 108 µM), usual class: inhibitors | hit rate 1.1% among 580,000 | AID 1671190
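Purified human 12hLO (150 nM final) in 25 mM Hepes, 0.01% Triton X-100, pH 7.0 was preincubated 15 min at room temperature with compound. Then 40 uM arachidonic acid was added, 30 min. Hydroperoxide was read by Fe-XO absorbance ratio 573/405 nm.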
DT40 TDP1 CPT: DT40-hTDP1 cell growth loss with CPT; chicken DT40 Tdp1-/-;hTDP1 cells + 20 nM CPT, ATP luminescence, 48 h; Potency, µM (top dose mostly 46.2 µM), hits mostly inhibitors; hit rate 12% among 420,000; note: nearly all actives have a fitted effect of over 55% in size
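Chicken DT40 Tdp1-/- cells complemented with human TDP1, 400 cells/well, exposed to compounds plus 20 nM camptothecin for at least 48 h at 37 C; viability read as ATP content by CellTiter-Glo luminescence.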
Of the large screens only hits and unclear results are named; the others gave an inactive call. Calls come from the whole dose curve; as a rule, active = well fitted curve in the direction sought with a large enough effect; inconclusive = small, poorly fitted or top-dose-only effect, or another doubt; inactive = no such curve, though single readings can be large; an effect the other way counts as inactive or inconclusive.

Cc1cccc2c1N(Cc1ccccc1OC(C)C)C(=O)C2=O	none (no result: ELG1 DNA repair, Gal4-VP16 FLuc, RORgamma inh, TDP1 cell noCPT, DT40 TDP1 CPT)
Cc1ccc2nc(C)c(C(=O)N3CCN(S(=O)(=O)c4ccc(C#N)cc4)CC3)cc2c1	none (no result: ELG1 DNA repair, Gal4-VP16 FLuc, RORgamma inh, TDP1 cell noCPT, DT40 TDP1 CPT)
O=[N+]([O-])c1cc(NS(=O)(=O)c2ccc(Br)s2)c(F)cc1F	none (no result: ELG1 DNA repair, Gal4-VP16 FLuc, RORgamma inh, TDP1 cell noCPT, DT40 TDP1 CPT)
O=Nc1[nH]c(=O)c(/C=C(\O)c2ccccc2)nc1NO	TDP1 cell noCPT 16.4µM, 12-LOX inh inconclusive, DT40 TDP1 CPT inconclusive
O=C(CN1CCN(C(=O)c2ccccc2)CC1)Nc1cc(S(=O)(=O)N2CCCC2)ccc1Cl	TDP1 cell noCPT inconclusive, DT40 TDP1 CPT inconclusive (no result: Gal4-VP16 FLuc, RORgamma inh)
Cc1cc(C)cc(C(O)c2ncc(-c3ccc(C(F)(F)F)cc3)[nH]2)c1 (stereo not drawn)	TDP1 cell noCPT 16.4µM, DT40 TDP1 CPT inconclusive (no result: ELG1 DNA repair, Gal4-VP16 FLuc, RORgamma inh)
C=CCNc1cc(C(F)(F)F)nc(-c2ccccn2)n1	Gal4-VP16 FLuc 7.08µM, RORgamma inh 1.58µM, TDP1 cell noCPT inconclusive, DT40 TDP1 CPT 18.4µM
c1ccc(-c2cn3c(n2)CO[C@@H](CNCC2CCCCC2)C3)cc1	none (no result: ELG1 DNA repair, Gal4-VP16 FLuc, RORgamma inh, TDP1 cell noCPT, DT40 TDP1 CPT)
O=C1C[C@@H]2CCN(C(=O)c3ccccc3)C[C@@H]2CCN1CCc1cnc[nH]1	none (no result: ELG1 DNA repair, Gal4-VP16 FLuc, RORgamma inh, TDP1 cell noCPT, DT40 TDP1 CPT)
Cc1c(CC(=O)N2CCCCC2)c(=O)oc2c(C)c3occ(C(C)(C)C)c3cc12	TDP1 cell noCPT 15µM, DT40 TDP1 CPT inconclusive (no result: ELG1 DNA repair, Gal4-VP16 FLuc, RORgamma inh)
COc1nccnc1NC1CCN(C(=O)Cc2c(C)noc2C)CC1	none (no result: ELG1 DNA repair, Gal4-VP16 FLuc, RORgamma inh, TDP1 cell noCPT, DT40 TDP1 CPT)
O=C(/C=C/c1ccccc1Cl)c1cc(Br)ccc1O	none (no result: ELG1 DNA repair, Gal4-VP16 FLuc, RORgamma inh, TDP1 cell noCPT, DT40 TDP1 CPT)
CC(C)C(CCNC1CCN(C)CC1)c1ccc(Cl)cc1 (stereo not drawn)	ELG1 DNA repair 23µM, TDP1 cell noCPT 3.3µM, 12-LOX inh inconclusive, DT40 TDP1 CPT 4.6µM
FC(F)(F)c1cccc(Sc2cc(C(F)(F)F)nc(-c3ccccn3)n2)c1	ELG1 DNA repair inconclusive, TDP1 cell noCPT 20.6µM, 12-LOX inh inconclusive, DT40 TDP1 CPT 18.4µM
CC1(C(=O)NCc2cccc(Cl)c2)Cc2c(-c3cccc(C(N)=O)c3)ccnc2O1 (stereo not drawn)	TDP1 cell noCPT inconclusive, DT40 TDP1 CPT inconclusive (no result: ELG1 DNA repair, Gal4-VP16 FLuc, RORgamma inh)
COc1cccc(CNc2nc3cc(-c4ccccc4C)sc3c(=O)n2C)c1	TDP1 cell noCPT 23.1µM, DT40 TDP1 CPT 20.6µM (no result: ELG1 DNA repair, Gal4-VP16 FLuc, RORgamma inh)
CC1=C(C)CC(C(=O)NC2CCN(Cc3ccccc3)CC2)C(C(=O)O)C1 (stereo not drawn)	none (no result: ELG1 DNA repair, Gal4-VP16 FLuc, RORgamma inh, TDP1 cell noCPT, DT40 TDP1 CPT)
CC[C@@H]1Cn2c(c3nc(-c4cc(Cl)cc(Cl)c4Cl)nc-3n(C)c2=O)N1	Gal4-VP16 FLuc inconclusive, RORgamma inh 8.9µM, 12-LOX inh inconclusive (no result: ELG1 DNA repair, TDP1 cell noCPT, DT40 TDP1 CPT)
O=C(Oc1ccccc1)c1ccccc1O	none (no result: ELG1 DNA repair)
Cc1oc2c(O)c(O)ccc2c(=O)c1-c1ccc(Cl)cc1	TDP1 cell noCPT inconclusive, 12-LOX inh 5.6µM
CCOC(=O)c1c(C)oc2ncnc(NCCCN3CCN(c4cc(C)ccc4C)CC3)c12	TDP1 cell noCPT 4.61µM, DT40 TDP1 CPT 7.31µM (no result: ELG1 DNA repair, Gal4-VP16 FLuc, RORgamma inh)
CC[C@]12c3[nH]c4ccc(OC)cc4c3CCN1C(=O)C(CC(=O)NCC13CC4CC(CC(C4)C1)C3)C[C@@H]2C(=O)N1CCN(C(=O)c2ccco2)CC1 (stereo partly drawn)	TDP1 cell noCPT 8.2µM, DT40 TDP1 CPT 12µM (no result: Gal4-VP16 FLuc, RORgamma inh, 12-LOX inh)
O=C(Cc1cccc2ccccc12)NN=Cc1ccc2c(c1)CCC2	TDP1 cell noCPT 21µM, 12-LOX inh inconclusive, DT40 TDP1 CPT inconclusive (no result: ELG1 DNA repair, Gal4-VP16 FLuc, RORgamma inh)
Cc1nnc(SCC(=O)N2c3ccccc3C(C)(c3ccccc3)CC2(C)C)s1 (stereo not drawn)	TDP1 cell noCPT 11.6µM, DT40 TDP1 CPT 16.4µM
NS(=O)(=O)c1ccc(N=Nc2ccc(O)c3ncccc23)cc1	ELG1 DNA repair inconclusive, Gal4-VP16 FLuc inconclusive, TDP1 cell noCPT 2.3µM, 12-LOX inh inconclusive, DT40 TDP1 CPT 2.6µM
CCOC(=O)N1CCN(C(=O)Cn2nc(C)n3nc(-c4ccc(OC)cc4)cc3c2=O)CC1	TDP1 cell noCPT inconclusive, DT40 TDP1 CPT inconclusive
Cc1cc(C)c2c(=O)cc(C(=O)NCc3ccccc3)oc2c1	none
CCCCc1ncc(CN2CCC(CC3CCCCO3)(C(=O)OCC)CC2)[nH]1 (stereo not drawn)	DT40 TDP1 CPT inconclusive

Screening results from PubChem.
